About 79,000 compounds went through this panel and 15% of them were active in at least one assay; those are over-represented in the sample as a whole. Unmarked numbers belong to inactive results. Active and inactive are the calls of the source. Cut-off read from the data, not from the text of the source: active = growth inhibition above about 70%; inactive = the rest.
Experiment: NCI Yeast Anticancer Drug Screen. Data for the rad50 strain (AID 155);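 note: 0% = growth of vehicle-only cultures of the same strain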
Settings: S. cerevisiae rad50 strain growth inhibition; at 50.0 µM; active compounds read high
Summary of the method: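 Readout: growth inhibition relative to vehicle-treated cultures. Compound exposure was carried out in a genetically defined yeast strain deficient in DNA damage repair.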

Compound	growth inhibition [%]
CN(C)c1ccccc1CCCCCBr	8.35
O=C1[C@@H](c2ccc(Cl)cc2)[C@H]2CC=C[C@H]2N1O	8.65
COc1cc(C(=O)CCCC(=O)O)cc(OC)c1OC	-9.15
C=C(C)/C=C/S(=O)c1ccccc1 (stereo not drawn)	-3.3
Cc1ccc(C(=O)c2ccccc2)cc1C[N+](C)(C)C	20.3
COc1ccc2c(c1)C(=O)CC(C(N)=O)C2 (stereo not drawn)	20.6
[N-]=[N+]=Nc1c(Cc2ccccc2)c(Cl)nc2ccccc12	40.5
COc1ccc(C2CC(c3ccccc3)=Nc3ccccc3S2)cc1OC (stereo not drawn)	0.25

Experiment: NCI Yeast Anticancer Drug Screen. Data for the mec2-1 strain (AID 157)
Settings: S. cerevisiae mec2-1 strain, at 50.0 µM, active compounds read high
Summary of the method: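 Vehicle-treated cultures served as reference for growth inhibition of compound-exposed mec2-1 yeast.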

Compound	growth inhibition
C=CCCC(C)(C(=O)OCC)C(=O)OCC	-15.8%
C(CCC[Si]12OCCN(CCO1)CCO2)CC[Si]12OCCN(CCO1)CCO2	-1.8%
C=C1C2CC[C@@]3(CC[C@@H]4[C@@]5(C)CCC[C@@]4(CN4CCO[C@H]45)[C@@H]3C2)[C@@H]1O	-5.9%
CCC(C)C(N)C1=NC(C(=O)NC(CC(C)C)C(=O)NC(CCC(=O)O)C(=O)NC(C(=O)NC2CCCCNC(=O)C(CC(N)=O)NC(=O)C(CC(=O)O)NC(=O)C(Cc3cnc[nH]3)NC(=O)C(Cc3ccccc3)NC(=O)C(C(C)CC)NC(=O)C(CCCN)NC2=O)C(C)CC)CS1 (stereo not drawn)	-24.9%
NC(=S)Cc1ccccn1	15.5%
Cc1ccc(/C=N/NC(N)=S)c(C)c1	-25.4%
CCOC(=O)CC(C)C(C(=O)OCC)C(=O)OCC (stereo not drawn)	6.15%
CN(C)c1nc(=NCc2ccncc2)ss1	8.45%
CN(C)C(=O)Sc1ccc(N(C)C)cc1	-17.9%
Cc1nc(C)c(N2CCN(S(=O)(=O)N(Cc3ccccc3)Cc3ccccc3)CC2)c(=O)[nH]1	-5.95%
CCCC1SCC(C)(C)NC1=O (stereo not drawn)	3.25%
CCCCCCP(=O)(CCCCCC)C1CCCCC1	99.5% (active)
Clc1ccc(-c2nnc(-c3ccc4ccccc4c3)o2)cc1Cl	-28.9%
Nc1ccc(S(=O)(=O)Nc2nc3ccccc3nc2Nc2ccc(S(N)(=O)=O)cc2)cc1	-5.05%
O=S1(=O)CCC(Br)c2ccccc2C1 (stereo not drawn)	21%
C[N+](C)(C)CC(=O)N/N=C(/C=C/c1ccccc1)CC1OC(=O)c2ccccc21 (stereo not drawn)	-11.4%
CC(C)(C)OC(=O)Cc1c[nH]c2ccccc12	-27.1%
CCOC(=O)c1noc(Oc2ccc(Cl)cc2Cl)n1	0.15%
CCN(CC)C(=O)N1C=CC(C)C=C1	-15.1%
Cc1cc(C)c([N+](=O)[O-])cc1[N+](=O)[O-]	5.5%

Compound	growth inhibition
CNC(=O)Nc1ccc(Cl)cc1C(=O)O	2.45%
CC(=O)Nc1ccc(S(=O)(=O)NNC(=O)NNS(=O)(=O)c2ccc(NC(C)=O)cc2)cc1	-7.2%
CC(=O)Nc1ccc(C(=O)NN2C(=O)C(Cl)C2c2ccccc2)cc1 (stereo not drawn)	-18.4%
N#CC(C#N)=CN1CCCCC1	-4.65%
C1CSC[C@H]2COC[C@@H](CSCCS1)S2	4.25%
COC(=O)CC1(O)C=C(C)C(=O)c2ccccc21 (stereo not drawn)	-5.7%
Nc1ccc(F)cc1C(F)(F)F	-45%
O=C(c1ccc(O)c(C(=O)O)c1)c1ccc(O)c(C(=O)O)c1	-13.9%
COC(=O)/C(C#N)=C1\CCC(OC)N1 (stereo not drawn)	6.95%
CC(=O)NC1=C/C(=C/COC(C)=O)OC1=O	-9.9%
C=C1C(=C)C2C=CC1C1C3C(c4ccccn4)=NN=C(c4ccccn4)C3C21 (stereo not drawn)	66.2%
Nc1nc(N)c(N=Nc2ccc(S(=O)(=O)NC(=O)c3ccccc3)cc2)c(=O)[nH]1	-4.3%
CN(C)c1ccccc1CCCCCBr	5.5%
O=C1[C@@H](c2ccc(Cl)cc2)[C@H]2CC=C[C@H]2N1O	-21.4%
COc1cc(C(=O)CCCC(=O)O)cc(OC)c1OC	3.4%
C=C(C)/C=C/S(=O)c1ccccc1 (stereo not drawn)	-2.85%
Cc1ccc(C(=O)c2ccccc2)cc1C[N+](C)(C)C	3.35%
COc1ccc2c(c1)C(=O)CC(C(N)=O)C2 (stereo not drawn)	2.85%
[N-]=[N+]=Nc1c(Cc2ccccc2)c(Cl)nc2ccccc12	57.9%
COc1ccc(C2CC(c3ccccc3)=Nc3ccccc3S2)cc1OC (stereo not drawn)	-26.3%

Source: PubChem BioAssay (NCI)
